This note sets out measurements from PubChem BioAssay.

The nature of test [1]: antimalarial activity against Dd2 strain (AID 2302;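 active = growth inhibition above 50% at the single 2 µM test dose, taken to imply half-maximal potency below 2 µM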;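 also: 0% = DMSO untreated growth and 100% = chloroquine plus artemisinin killed control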). Conditions: P. falciparum Dd2 in RBCs, LDH growth readout, 72 h; at 2 µM; hits give high values.
A short description of test [2]: HepG2 cytotoxicity, primary screen, cytotoxicity control for P. falciparum antimalarial project, cell-based, ATP luminescence (AID 2303;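 active = inhibition above 50%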;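 also: 0% = DMSO wells and 100% = digitonin-killed cells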). Conditions: HepG2 viability, 24-48 h, at 10 µM, hits give high values.
For test [3], the target named is L-lactate dehydrogenase (Plasmodium falciparum (isolate CDC / Honduras)) (UniProt Q27743). The test is described as follows: PfLDH activity inhibition – cell lysate, 3D7 strain, counter-screen for P. falciparum growth inhibition project (AID 2304).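 Also: 0% = vehicle and 100% = reference inhibitor.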 The following applies: P. falciparum 3D7 crude extract, LDH APAD/NBT absorbance; at 2 µM; hits give high values.
Test [4] in a line: inhibition of 3D7 malaria parasite growth – strain 3D7 (AID 2306).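 Also: 0% = DMSO wells and 100% = chloroquine plus artemisinin control wells.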 The following applies: P. falciparum 3D7 erythrocytic growth, LDH absorbance, 72 h; at 2 µM; hits give high values.
Test [5] addresses Calcium-dependent protein kinase 1 (Plasmodium falciparum (isolate 3D7)) (UniProt P62344). Briefly: PfCDPK1 kinase inhibitors, biochemical, TCAMS library (AID 1159585; cut-off not given, nearly all actives have IC50 up to about 0.98 µM;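 also: inhibitors leave more ATP so luminescence rises with inhibition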). Conditions: recombinant PfCDPK1, Kinase-Glo ATP depletion luminescence. A general note: Kinase-Glo measures the ATP left after a reaction by luminescence.
Test [6] concerns the target Plasmodium falciparum protein kinase 6 (PK6, PF3D7_1337100) (UniProt Q8IDW1). The test is described as follows: PfPK6 kinase inhibitors, biochemical, TCAMS library (AID 1159586). Conditions: recombinant PfPK6, Kinase-Glo ATP depletion luminescence.
Test [7] deals with Protein kinase 7 (PK7), Plasmodium falciparum 3D7 (PF3D7_0213400) (UniProt Q7YTF7). Briefly: inhibition of Plasmodium PK7 catalytic activity – biochemical, TCAMS antimalarial set, Kinase-Glo luminescence (AID 1159587). Conditions: recombinant PfPK7, Kinase-Glo ATP depletion luminescence.
In test [8] the target is Calcium-dependent protein kinase 4 (Plasmodium falciparum (isolate 3D7)) (UniProt Q8IBS5). The test is described as follows: PfCDPK4 kinase inhibitors, biochemical, TCAMS library (AID 1159588; cut-off not given, nearly all actives have IC50 up to about 0.91 µM). The following applies: recombinant PfCDPK4, Kinase-Glo ATP depletion luminescence.

SMILES strings stand for the structures. A number with no mark means an inactive call. For some of these results: Results with a measured potency or affinity are listed apart. The source made the active and inactive calls. Unless noted, no rule for the calls is given here.

Chain of Calcium-dependent protein kinase 4 (Plasmodium falciparum (isolate 3D7)) (Q8IBS5 whole entry, looked up): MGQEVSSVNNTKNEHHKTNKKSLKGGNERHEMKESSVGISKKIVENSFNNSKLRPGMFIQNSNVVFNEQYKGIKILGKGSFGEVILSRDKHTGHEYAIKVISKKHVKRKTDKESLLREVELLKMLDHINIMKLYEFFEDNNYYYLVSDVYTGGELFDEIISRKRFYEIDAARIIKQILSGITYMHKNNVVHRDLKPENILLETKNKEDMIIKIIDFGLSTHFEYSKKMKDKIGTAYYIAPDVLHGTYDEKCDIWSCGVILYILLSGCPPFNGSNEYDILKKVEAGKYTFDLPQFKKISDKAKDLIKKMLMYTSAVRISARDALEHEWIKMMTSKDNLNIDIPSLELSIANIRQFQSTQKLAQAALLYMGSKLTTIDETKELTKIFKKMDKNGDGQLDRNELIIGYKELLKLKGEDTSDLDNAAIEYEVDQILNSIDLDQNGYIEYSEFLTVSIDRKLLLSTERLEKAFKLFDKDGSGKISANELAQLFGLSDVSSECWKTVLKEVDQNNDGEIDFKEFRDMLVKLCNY
Chain of Plasmodium falciparum protein kinase 6 (PK6, PF3D7_1337100) (Q8IDW1 1-305): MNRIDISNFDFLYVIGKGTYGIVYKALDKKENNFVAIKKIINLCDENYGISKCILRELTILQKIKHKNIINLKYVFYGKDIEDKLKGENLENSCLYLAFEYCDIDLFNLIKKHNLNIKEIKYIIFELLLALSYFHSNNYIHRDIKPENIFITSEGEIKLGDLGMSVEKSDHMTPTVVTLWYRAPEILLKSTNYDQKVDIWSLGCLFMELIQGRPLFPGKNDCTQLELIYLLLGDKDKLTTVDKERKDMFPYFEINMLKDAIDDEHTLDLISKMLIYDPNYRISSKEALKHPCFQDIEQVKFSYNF
Chain of Calcium-dependent protein kinase 1 (Plasmodium falciparum (isolate 3D7)) (P62344 whole entry, looked up): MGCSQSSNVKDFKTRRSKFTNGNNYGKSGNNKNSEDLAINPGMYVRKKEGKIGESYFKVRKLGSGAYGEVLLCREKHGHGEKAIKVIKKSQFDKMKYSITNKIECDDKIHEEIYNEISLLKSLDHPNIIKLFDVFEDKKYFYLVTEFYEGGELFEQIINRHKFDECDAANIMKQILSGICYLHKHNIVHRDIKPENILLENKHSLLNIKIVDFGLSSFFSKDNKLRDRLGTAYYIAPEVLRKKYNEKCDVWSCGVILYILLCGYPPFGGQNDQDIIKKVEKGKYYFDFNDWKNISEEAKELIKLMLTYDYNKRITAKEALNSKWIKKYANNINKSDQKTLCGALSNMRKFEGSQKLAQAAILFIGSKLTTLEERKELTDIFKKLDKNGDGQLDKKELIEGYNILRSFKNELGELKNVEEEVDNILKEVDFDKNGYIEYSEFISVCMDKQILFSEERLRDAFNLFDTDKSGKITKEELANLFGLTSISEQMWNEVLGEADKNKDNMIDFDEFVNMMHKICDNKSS
Chain of L-lactate dehydrogenase (Plasmodium falciparum (isolate CDC / Honduras)) (Q27743 whole entry, looked up): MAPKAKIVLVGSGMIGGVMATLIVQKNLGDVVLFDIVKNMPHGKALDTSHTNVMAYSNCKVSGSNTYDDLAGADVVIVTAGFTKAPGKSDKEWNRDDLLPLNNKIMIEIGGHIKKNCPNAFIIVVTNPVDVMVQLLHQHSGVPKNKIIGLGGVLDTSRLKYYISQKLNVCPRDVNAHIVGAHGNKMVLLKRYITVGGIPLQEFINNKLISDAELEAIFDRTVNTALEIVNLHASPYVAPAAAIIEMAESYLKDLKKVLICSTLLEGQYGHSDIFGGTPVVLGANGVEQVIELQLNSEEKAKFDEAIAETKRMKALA
Chain of Protein kinase 7 (PK7), Plasmodium falciparum 3D7 (PF3D7_0213400) (Q7YTF7 1-343): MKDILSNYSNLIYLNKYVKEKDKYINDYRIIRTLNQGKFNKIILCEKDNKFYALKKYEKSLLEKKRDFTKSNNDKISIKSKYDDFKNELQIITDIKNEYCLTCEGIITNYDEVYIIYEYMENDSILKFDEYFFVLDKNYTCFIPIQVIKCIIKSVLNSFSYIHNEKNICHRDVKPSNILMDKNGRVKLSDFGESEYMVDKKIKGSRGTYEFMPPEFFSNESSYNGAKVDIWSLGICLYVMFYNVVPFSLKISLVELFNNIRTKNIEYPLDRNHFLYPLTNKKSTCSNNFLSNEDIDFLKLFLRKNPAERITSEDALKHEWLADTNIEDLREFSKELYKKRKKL

On to `CC(C)c1ccc(CN2CCCCC(NC(=O)c3cc(-c4cccc(F)c4)cs3)C2)cc1` (stereo not given), for which the growth inhibition is 13% in test [1] and 94% (active) in test [4]. Besides, the inhibition is 6% in test [2] and 1% in test [3]. In addition, the result in test [5], in test [6], in test [7] and in test [8] was inactive.

As for `C=C(NC(=O)C1CCCCC1)C(=O)OC`, the growth inhibition in test [1] was 3%; in test [4], 93% (active). The inhibition in test [2] is 15%; in test [3], -4%. Besides, the outcome in test [5], in test [6], in test [7] and in test [8] was inactive.

For `CO/C(=C\C=C\c1cc2cc(Cl)c(Cl)cc2[nH]1)C(=O)NC1CCN(CCNc2ccccc2)CC1`, the values for the growth inhibition in test [1] and in test [4] were 98% (active) and 102% (active), respectively. Moreover, the inhibition is 60% (active) in test [2] and 1% in test [3]. In addition, the result in test [5], in test [6], in test [7] and in test [8] was inactive.

As to `OC(c1ccc(Cl)cc1)(c1ccc(Cl)cc1)C(c1ccc(Cl)cc1)n1ccnc1` (stereo not given), the figures for the growth inhibition in test [1] and in test [4] were 100% (active) and 101% (active), respectively. Also, the inhibition in test [2] is 15%; in test [3], -3%. The result in test [5], in test [6], in test [7] and in test [8] was inactive.

In the case of `Cc1ccc(-n2cc(CNCC3CCN(CCO)CC3)c(-c3ccc(F)cc3)n2)cc1`, the growth inhibition was 18% in test [1] and 91% (active) in test [4]. Also, the inhibition in test [2] was 29%; in test [3] it was -1%. Also, the result in test [5], in test [6], in test [7] and in test [8] was inactive.

`COc1ccc(S(=O)(=O)NC2CCN(CCCOc3ccnc4cc(Cl)ccc34)C2)cc1OC` (stereo not given): the figures for the growth inhibition in test [1] and in test [4] were 56% (active) and 91% (active), respectively. Besides, the inhibition in test [2] was 8%; in test [3], 1%. The outcome in test [5], in test [6], in test [7] and in test [8] was inactive.

`Cn1c(Sc2ncnc3sccc23)nc2ccccc21`: the growth inhibition in test [1] and in test [4] was 100% (active) each time. The values for the inhibition in test [2] and in test [3] were -12% and 5%, respectively. The outcome in test [5], in test [6], in test [7] and in test [8] was inactive.

Regarding `Cc1ccc(C(=O)Nc2ccc(C)c(OC3CCN(Cc4ccco4)C3)c2)cc1` (stereo not given), the growth inhibition is 49% in test [1] and 90% (active) in test [4]. The inhibition in test [2] is 10%; in test [3], 3%. The outcome in test [5], in test [6], in test [7] and in test [8] was inactive.

Turning to `Oc1cc(Nc2ccnc3cc(-c4ccc(CN5CCCCC5)o4)ccc23)c(Cl)cc1F`, the figures for the growth inhibition in test [1] and in test [4] were 81% (active) and 101% (active), respectively. Further, the inhibition was 30% in test [2] and 5% in test [3]. In addition, the result in test [5], in test [6], in test [7] and in test [8] was inactive.

`Cc1cnc(C(=O)Nc2cccc(-c3cccc(-c4nc5ccc(F)cc5[nH]4)c3)c2)cn1`: the growth inhibition in test [1] was 24%; in test [4] it was 99% (active). Besides, the inhibition in test [2] was 25%; in test [3], -1%. In addition, the result in test [5], in test [6], in test [7] and in test [8] was inactive.

As to `Cc1cc(NN=Cc2ccccc2Cl)c2ccccc2n1`, the growth inhibition was 30% in test [1] and 102% (active) in test [4]. The inhibition in test [2] is -3%; in test [3], 2%. Besides, the outcome in test [5], in test [6], in test [7] and in test [8] was inactive.

As to `O=C(NCc1ccc2c(c1)OCO2)c1nn(CCN2CCC(N3CCCC3)CC2)cc1-c1ccc(Cl)c(Cl)c1`, the values for the growth inhibition in test [1] and in test [4] were 17% and 94% (active), respectively. In addition, the inhibition is 21% in test [2] and -2% in test [3]. Also, the result in test [5], in test [6], in test [7] and in test [8] was inactive.

For the molecule `COc1ccccc1Nc1nc(C)cc(NCc2ccc(-c3c(C)noc3C)cc2)n1`, the growth inhibition was 13% in test [1] and 98% (active) in test [4]. In addition, the inhibition is 12% in test [2] and -6% in test [3]. Further, the outcome in test [5], in test [6], in test [7] and in test [8] was inactive.

As to `CCC(Cc1cnc2nc(N)nc(N)c2n1)c1ccc(C(=O)N[C@@H](CCC(=O)O)C(=O)O)cc1` (stereo not given in full), the growth inhibition in test [1] was 98% (active); in test [4], 93% (active). Besides, the inhibition in test [2] was 64% (active); in test [3], -2%. Also, the outcome in test [5], in test [6], in test [7] and in test [8] was inactive.

In the case of `Oc1cc(Nc2ccnc3cc(-c4cccc(CN5CCCCC5)c4)ccc23)c(F)cc1Cl`, the growth inhibition in test [1] and in test [4] was 101% (active) in each case. In addition, the inhibition in test [2] was 21%; in test [3] it was -3%. In addition, the result in test [5], in test [6], in test [7] and in test [8] was inactive.

Regarding `COc1ccc(-c2ccc(NC(=O)c3ccc(C#N)cc3)cc2)cc1CN1CCNCC1`, the figures for the growth inhibition in test [1] and in test [4] were 42% and 96% (active), respectively. Also, the results for the inhibition in test [2] and in test [3] were 23% and 0%, respectively. Moreover, the result in test [5], in test [6], in test [7] and in test [8] was inactive.

As for `O=C(NC1CC1)c1cnc(N2CCC(COc3cccc(F)c3)CC2)c(Cl)c1`, the growth inhibition in test [1] is 87% (active); in test [4], 89% (active). The inhibition in test [2] is 1%; in test [3], 5%. Moreover, the result in test [5], in test [6], in test [7] and in test [8] was inactive.

With `CCOC(=O)[C@H](Cc1cc([N+](=O)[O-])c(Oc2ccc(OC)c(Cc3ccc(OC)c(C(C)C)c3)c2)c([N+](=O)[O-])c1)NC(=O)C(F)(F)F`, the values for the growth inhibition in test [1] and in test [4] were -3% and 94% (active), respectively. Besides, the inhibition was 5% in test [2] and -3% in test [3]. Besides, the result in test [5], in test [6], in test [7] and in test [8] was inactive.

For the molecule `CC(C)(C)c1ccc(CN2CCC(NC(=O)c3ccc(-c4cccc(C(F)(F)F)c4)s3)CC2)cc1`, the values for the growth inhibition in test [1] and in test [4] were 96% (active) and 100% (active), respectively. Further, the inhibition in test [2] was 97% (active); in test [3], -5%. For the same molecule, the outcome in test [5], in test [6], in test [7] and in test [8] was inactive.

`O=C(Nc1cccc(C(F)(F)F)c1)c1cc([N+](=O)[O-])cc2cn[nH]c12`: the growth inhibition in test [1] is 69% (active); in test [4] it was 101% (active). Moreover, the inhibition in test [2] was 60% (active); in test [3], 3%. Further, the result in test [5], in test [6], in test [7] and in test [8] was inactive.

As a reminder, the inhibition is the drop in the measured response relative to a control, in per cent.
